test system: EPHB1; settings: concentration: 1 μM, replicates: in singlicate; n = 1
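Note: KINOMEscan kinase panel screen.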

Which “%Inh” value does the source give for COc1cc(Nc2nccc(N3CCC(NC(=O)Nc4cc(C)ccc4C)C3)n2)cc(OC)c1OC (stereo not shown) [GSK1379762] here?
The value was 12%.

With COC(=O)c1c(-c2ccccc2)c2cc(OC)ccc2c(=O)n1Cc1ccccc1 as the compound, how does the “%Inh” value read?
The value was 0%.

With Cc1c(Cn2ccn3c(=O)cc(N4CCOCC4)nc23)cccc1C(F)(F)F [GSK2289044] as the compound, how does the “%Inh” value read?
The value was 21%.

How did the “%Inh” value turn out when Cl.Oc1ccc(-c2nc(-c3ccccc3)[nH]c2-c2ccncc2)cc1 [SB-428218] was run?
Its value is 0%.

Which “%Inh” value does the source give for CC1=C(C(=O)Nc2cc3cn[nH]c3cc2F)C(c2ccc(C(F)(F)F)cc2)CC(=O)N1 (stereo not shown) [GSK429286] here?
Its value is 3%.

For CCCc1ccc(S(=O)(=O)NC2CCN(c3ccnc(Nc4ccc(F)cc4)n3)C2)cc1 (stereo not shown) [GSK1379715], which “%Inh” value is on record?
The value was 0%.

Which “%Inh” value does the source give for Cc1ccc(NC(=O)Nc2cccc(Cl)c2)cc1-c1ccc(C(=O)Nc2ccncc2)cc1 [GSK1398468] here?
The value was 26%.

For O=S(=O)(c1ccc(-c2ccnc3[nH]ccc23)cc1)N1CCCC1 [GSK846226], which “%Inh” value is on record?
The value was 3%.

Cn1ccc2ncnc(Oc3ccc(NC(=O)Nc4ccccc4)cc3)c21 was tested. Which “%Inh” value did it give?
The value was 0%.

With CCn1c(-c2ccccn2)nc2cnccc21 [SB-736398] as the compound, how does the “%Inh” value read?
The value was 0%.

How did the “%Inh” value turn out when CC(=O)Nc1nc2cnc(Nc3cc(NC(=O)c4cccc(CCC#N)c4)ccc3C)nc2s1 was run?
Its value is 6%.

For Cc1cccc(-c2nc(C)cc(Nc3ccncc3)n2)n1 [GSK257997], which “%Inh” value is on record?
The value was 23%.

How did the “%Inh” value turn out when CS(=O)(=O)c1ccc(-c2c(-c3ncn[nH]3)sc(N3CCOCC3)c2C#N)cc1 was run?
The value was 6%.

With O=C(O)COc1ncnc2cc(-c3ccc4[nH]ncc4c3)sc12 as the compound, how does the “%Inh” value read?
Its value is 0%.

Cc1c(O)cccc1Nc1ccnc2ccc(C(F)(F)F)cc12.Cl [GW466413] was tested. Which “%Inh” value did it give?
The value was 9%.

With O=C(Nc1ccc2c(c1)OCO2)NC1CCN(c2ccnc(Nc3ccc(F)cc3)n2)C1 (stereo not shown) [GSK1379724] as the compound, how does the “%Inh” value read?
Its value is 0%.

Which “%Inh” value does the source give for Cl.c1ccc(-c2n[nH]cc2-c2ccnc(-c3ccc(CN4CCOCC4)cc3)c2)nc1 [GW776245] here?
Its value is 10%.

With Cc1ccc(NC(=O)Nc2cc(C(C)(C)C)nn2-c2ccccc2)cc1 [GSK1014915] as the compound, how does the “%Inh” value read?
Its value is 14%.

test system: EPHB2; settings: concentration: 1 μM, replicates: in singlicate; n = 1

How did the “%Inh” value turn out when Cc1cccc(-c2nc(Nc3cccc(C(N)=O)c3)c3ccccc3n2)n1 [GW876019] was run?
The value was 8%.

With CC(C)(C)c1ccc(C(=O)Nc2cn3cc(-c4cccnc4)ccc3n2)cc1 as the compound, how does the “%Inh” value read?
The value was 4%.

Clc1cc(Cl)cc(Nc2ccnc(Nc3cc(Cl)cc(Cl)c3)n2)c1 [GSK175726] was tested. Which “%Inh” value did it give?
Its value is 19%.

For COc1ccc(CNC(=O)NC2CCN(c3ccnc(Nc4cc(OC)c(OC)c(OC)c4)n3)C2)cc1 (stereo not shown) [GSK1379748], which “%Inh” value is on record?
The value was 0%.

For Fc1cccc(COc2nnc(-c3ccc4c(c3)CCO4)o2)c1, which “%Inh” value is on record?
The value was 0%.

For CN1C(=O)C(Nc2ccc(Cl)c(C(=O)O)c2)=C(c2ccc(Cl)cc2)C1=O [SB-404290], which “%Inh” value is on record?
The value was 0%.

With Cn1cncc1-c1ccc2ncnc(Nc3ccc(OCc4ccccc4)cc3)c2c1 [GW320571] as the compound, how does the “%Inh” value read?
The value was 0%.

How did the “%Inh” value turn out when Nc1ncnc2[nH]c(-c3ccccc3)nc12 [AH5015] was run?
Its value is 8%.

How did the “%Inh” value turn out when Cc1nnc(-c2ccc3occ(-c4ccc(S(C)=O)cc4)c3c2)[nH]1 (stereo not shown) was run?
Its value is 16%.

For Fc1cc(Cl)ccc1Nc1ccnc2cc(I)ccc12 [GW551191], which “%Inh” value is on record?
Its value is 25%.

CC(C)(C)c1ccc(C(=O)Nc2cn3cc(Cl)ccc3n2)cc1 was tested. Which “%Inh” value did it give?
Its value is 0%.

How did the “%Inh” value turn out when C[C@@H]1CCCCN1c1cc(-c2ccc3c(N)n[nH]c3c2)nc(N)n1 [GSK2258759] was run?
Its value is 0%.

How did the “%Inh” value turn out when Cc1cccc(-c2nc(Nc3ccc4[nH]ncc4c3)c3ccccc3n2)n1 [GW857175] was run?
Its value is 0%.

Which “%Inh” value does the source give for Cc1cccc(-c2cc(Nc3ccncc3)c3ccccc3n2)n1 [GSK223675] here?
Its value is 0%.

Which “%Inh” value does the source give for COc1cc2nccc(Nc3ccc(NC(=O)c4ccc(C)cc4)c(O)c3)c2cc1OC.Cl [GW440132] here?
The value was 0%.

How did the “%Inh” value turn out when COc1cc(Nc2nccc(N3CCC(NC(=O)Nc4cc(C)ccc4C)C3)n2)cc(OC)c1OC (stereo not shown) [GSK1379762] was run?
Its value is 0%.

How did the “%Inh” value turn out when CSc1nn2c(=O)cc(N3CCOCC3)nc2n1Cc1cccc(C(F)(F)F)c1C [GSK2363608] was run?
The value was 0%.

How did the “%Inh” value turn out when COC(=O)c1c(-c2ccccc2)c2cc(OC)ccc2c(=O)n1Cc1ccccc1 was run?
The value was 23%.

How did the “%Inh” value turn out when Cc1c(Cn2ccn3c(=O)cc(N4CCOCC4)nc23)cccc1C(F)(F)F [GSK2289044] was run?
Its value is 0%.

How did the “%Inh” value turn out when Cl.Oc1ccc(-c2nc(-c3ccccc3)[nH]c2-c2ccncc2)cc1 [SB-428218] was run?
Its value is 4%.

For CC1=C(C(=O)Nc2cc3cn[nH]c3cc2F)C(c2ccc(C(F)(F)F)cc2)CC(=O)N1 (stereo not shown) [GSK429286], which “%Inh” value is on record?
The value was 10%.

With CCCc1ccc(S(=O)(=O)NC2CCN(c3ccnc(Nc4ccc(F)cc4)n3)C2)cc1 (stereo not shown) [GSK1379715] as the compound, how does the “%Inh” value read?
Its value is 6%.

How did the “%Inh” value turn out when Cc1ccc(NC(=O)Nc2cccc(Cl)c2)cc1-c1ccc(C(=O)Nc2ccncc2)cc1 [GSK1398468] was run?
The value was 15%.

For O=S(=O)(c1ccc(-c2ccnc3[nH]ccc23)cc1)N1CCCC1 [GSK846226], which “%Inh” value is on record?
The value was 0%.

Cn1ccc2ncnc(Oc3ccc(NC(=O)Nc4ccccc4)cc3)c21 was tested. Which “%Inh” value did it give?
Its value is 1%.

With CCn1c(-c2ccccn2)nc2cnccc21 [SB-736398] as the compound, how does the “%Inh” value read?
Its value is 0%.

Which “%Inh” value does the source give for CC(=O)Nc1nc2cnc(Nc3cc(NC(=O)c4cccc(CCC#N)c4)ccc3C)nc2s1 here?
The value was 24%.

With Cc1cccc(-c2nc(C)cc(Nc3ccncc3)n2)n1 [GSK257997] as the compound, how does the “%Inh” value read?
Its value is 0%.

For CS(=O)(=O)c1ccc(-c2c(-c3ncn[nH]3)sc(N3CCOCC3)c2C#N)cc1, which “%Inh” value is on record?
The value was 0%.

With O=C(O)COc1ncnc2cc(-c3ccc4[nH]ncc4c3)sc12 as the compound, how does the “%Inh” value read?
Its value is 0%.

How did the “%Inh” value turn out when Cc1c(O)cccc1Nc1ccnc2ccc(C(F)(F)F)cc12.Cl [GW466413] was run?
Its value is 0%.

With O=C(Nc1ccc2c(c1)OCO2)NC1CCN(c2ccnc(Nc3ccc(F)cc3)n2)C1 (stereo not shown) [GSK1379724] as the compound, how does the “%Inh” value read?
Its value is 5%.

Cl.c1ccc(-c2n[nH]cc2-c2ccnc(-c3ccc(CN4CCOCC4)cc3)c2)nc1 [GW776245] was tested. Which “%Inh” value did it give?
Its value is 30%.

With Cc1ccc(NC(=O)Nc2cc(C(C)(C)C)nn2-c2ccccc2)cc1 [GSK1014915] as the compound, how does the “%Inh” value read?
The value was 0%.
